Reference: the supplement of paper PMC10681739

Assays:
[1] = biological target: T1, ETS1 (UniProt P14921); assay: ETS1 binding intensity (PBM fluorescence), ETS1 alone (arbitrary fluorescence units); higher = stronger binding; conditions: ETS1 concentration 1 nM; RUNX1 concentration 0 nM
T1 sequence: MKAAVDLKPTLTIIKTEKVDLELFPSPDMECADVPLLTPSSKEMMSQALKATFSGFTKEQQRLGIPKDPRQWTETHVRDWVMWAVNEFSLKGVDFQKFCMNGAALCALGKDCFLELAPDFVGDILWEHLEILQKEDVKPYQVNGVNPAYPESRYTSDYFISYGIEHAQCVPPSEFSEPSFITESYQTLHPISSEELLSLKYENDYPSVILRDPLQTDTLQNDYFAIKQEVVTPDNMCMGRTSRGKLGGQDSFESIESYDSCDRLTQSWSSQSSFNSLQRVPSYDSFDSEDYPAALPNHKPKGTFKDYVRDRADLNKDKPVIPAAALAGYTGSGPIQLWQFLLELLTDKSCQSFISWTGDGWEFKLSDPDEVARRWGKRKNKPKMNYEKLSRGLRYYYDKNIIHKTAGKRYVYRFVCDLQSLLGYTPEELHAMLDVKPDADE

[2] = biological target: RUNX1 (UniProt Q01196); assay: RUNX1 binding intensity (PBM fluorescence), RUNX1 alone (arbitrary fluorescence units); higher = stronger binding; conditions: RUNX1 concentration 2 nM; ETS1 concentration 0 nM
Description: (§1)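 Cooperative gcPBM on 36-bp genomic probes with neighbouring ETS1 and RUNX1 sites. Recombinant human RUNX1 (2 nM) was incubated alone or with ETS1 (25 nM) and detected with anti-RUNX1 antibody plus Alexa488 secondary. Values are medians over 4 replicate spots; the RUNX1+ETS1 data were normalised to the RUNX1-only data. The probes sit in constant array flanks that are not printed.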

[3] = biological target: RUNX1 (UniProt Q01196); assay: RUNX1 binding intensity (PBM fluorescence) in presence of ETS1, normalised to RUNX1-only experiment (arbitrary fluorescence units); higher = stronger binding; conditions: RUNX1 concentration 2 nM; ETS1 concentration 25 nM
Description: as §1

[4] = biological target: T1, ETS1; assay: ETS1 binding intensity (PBM fluorescence) in presence of RUNX1, normalised to ETS1-only experiment (arbitrary fluorescence units); higher = stronger binding; conditions: ETS1 concentration 1 nM; RUNX1 concentration 25 nM
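For RUNX1 binding intensity (PBM fluorescence) in presence of ETS1, normalised to RUNX1-only experiment in this document: Full-length recombinant human ETS1 or RUNX1 bound to double-stranded 36-bp genomic probes on microarrays, detected by protein-specific primary antibody and Alexa488 secondary, spot fluorescence as median of four replicate spots.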
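For RUNX1 binding intensity (PBM fluorescence), RUNX1 alone in this document: Full-length recombinant human RUNX1 bound to double-stranded 36-bp genomic probes on a high-density microarray, scored as Alexa488 fluorescence per spot via anti-RUNX1 antibody, median of four replicate spots.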

RUNX1, sequence (Q01196 whole entry): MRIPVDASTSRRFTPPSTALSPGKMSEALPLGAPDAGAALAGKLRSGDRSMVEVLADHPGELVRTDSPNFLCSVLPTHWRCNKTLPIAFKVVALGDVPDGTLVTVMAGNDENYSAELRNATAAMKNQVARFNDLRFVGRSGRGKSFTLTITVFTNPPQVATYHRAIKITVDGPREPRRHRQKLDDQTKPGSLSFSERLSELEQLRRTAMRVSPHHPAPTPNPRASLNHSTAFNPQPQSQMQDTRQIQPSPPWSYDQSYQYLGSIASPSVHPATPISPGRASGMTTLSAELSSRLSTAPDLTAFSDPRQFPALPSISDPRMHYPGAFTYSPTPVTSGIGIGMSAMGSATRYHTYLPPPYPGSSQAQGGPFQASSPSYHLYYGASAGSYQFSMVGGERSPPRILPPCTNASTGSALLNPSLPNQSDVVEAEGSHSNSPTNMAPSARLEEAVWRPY

Sequence	ETS1 binding intensity [1]	RUNX1 binding intensity [2]	RUNX1 binding intensity [3]	ETS1 binding intensity [4]
GGCAGCCGGCTTCCGGCTGTGGGTGGTGCGGGGGAC	1370	676	1540	–
TCCCTTACCTTCCTGCTGCCACCAAACCACCAAACC	460	2510	3260	–
TGTGAACTGACAGGATGTGGTACAAGGCTTACAAAG	4830	730	1780	–
ACCCAGTAGGGGCCAGGATGTGGTGAAAAGAGAATT	1610	728	1020	–
AAAGCATTTCCTGCCTTGACTTAACCACAAGACAGG	1880	1460	4320	–
GGGAGGTGTCCAGGAAGTGGTTGGAGAGTCTGGTCT	2240	756	1020	–
CAGAAAAGGCAGGAAGTGGTACAAACCACAAAAGGC	5820	1320	8000	–
GGACAGGAAGTTCCTGCAGCTTCTACCACAAACCTA	2450	829	1420	–
CAGAGCAGAGAGGAAGTGGTGGTGGCCACAGTCCCA	1760	686	1220	–
GCTGGTATGGCAGGAAGTTTCTCACCACAGTATACT	3540	780	1160	–
CTCAGGGTACCAGGATGTGGTTTAGCTTAGGGGTGG	1840	980	2310	–
GGCCTTCATTACACAGGATGCGGTTGAAATGCATCA	4110	931	1630	–
GCAGTTTCAAGAGGATGTGGTCTCTTTCACTGCCTG	1160	724	1080	–
GATTGTTATGTCCGGAAACCGCTTATCAGAGCCCTG	2870	861	1590	–
CCTGCAGCAACAGGATGTGGTTTGAAAGGATGAAAG	7250	778	6460	–
CGGGAGGGGCAGGAAGCGGACTGCGGTGGGGAAGGG	2770	939	1470	–
AAGTTTTGGGTTTTCCGCCCACAGCCGCCGAAAGTG	630	888	1090	–
TGTGTATGAGAACGGATATAGGTGGTTTTATAAGGA	1890	756	941	–
GGTGTGTTCTGGGGAGGAAGTGGGTTTTCAGGTTGT	3820	799	1120	–
CTCATTGACAGGAAGTCTAACCACAGGCTTAGGCCC	3730	1400	6750	–
GCGAAAGGAACTTCCTTTGCATGCGGTCAGAGTGCT	477	892	2490	–

Sequence	ETS1 binding intensity [1]	RUNX1 binding intensity [2]	RUNX1 binding intensity [3]	ETS1 binding intensity [4]
AGCTGCAGTTGGGCAGGAAACCACAATGTCGAAGAC	2490	1320	2400	–
AGCGGCCTGGGAGGAGGATGTGGTTACGTGGAGACC	1120	996	1510	15200
AAGTGAAGAGCTTCCGCCGGGAGACCGCGGCTGCAG	592	737	1250	686
CCTCTTGGTTTCCTGTCCCTCACCACAAGAAGCAGT	625	1540	4520	1520
CCCCTCACTTCCCTCAACCCTTCCCACAAACTGGGA	597	1920	2350	571
TGCTCAAATGCAGGATGTGGTCTGAGAGTTTCTCCT	1910	693	1680	6550
CAGGCTGCTTCCGGCGCGCGGCAGAGCGGTCAGAGC	990	714	1700	1160
AGAGGCAGCTTCCGGAGACTGCTCTGTGGCCAGTTT	794	711	1310	1070
GGGATCTACTTCCTCTCTCGGCCGCGGCCGCAGCAC	790	792	1730	1150
CGAGCAGGAAGTGGCAAGATTTGATAGGCGGTCAGG	1970	739	1450	2940
TCCTTTTCCGGTGGCGGCGCCGCGCGGTGAGGTTGT	754	731	1880	615
CATAGGAAGTGCTCAGCTCTCCTCCACCGCAAGTTT	452	806	879	2190
TATTCTTCCTGTACTTAAGCTTGCTGGTGTGGTTTC	397	868	1560	492
AGAACAAAACAGGAAATAGTGGTTTGCAAAAATATA	5780	736	1730	8400
CTGCTGGCGTTCCCGGATGTGCGGTGGCGGTGCTAC	4900	753	1570	9340
TAGACTAACAGGGGAGGAAGTGGGTTGCAAGCCGTG	2030	683	868	2740
TGCTTCCCGTCCGTGTCGCGGCCCTGCGGTTGGCGG	324	1080	3310	813
GCCTGCACCCTAGTTCCGGTGTGGGTGGAGGGGCCG	1040	4050	4850	999
TCCTTAATGGTTCCGGCGGCAGGGACCGCAGCGACG	460	824	914	526
CCCCTATATCACAGGATGCCGCAAACTAGTAACAGG	1610	827	993	2210
GCCATCCAGGAAGTACAGACTCCCTGACCGCACTGA	1030	1140	2110	5400

Sequence	ETS1 binding intensity [1]	RUNX1 binding intensity [2]	RUNX1 binding intensity [3]	ETS1 binding intensity [4]
GAGCGGAAACCCGAGAGTCAGTTCAACCACAGCCAC	592	889	1010	980
CGGCTGTTTTCCAGGATGTTGTGGTCATGGCGGTGT	1590	2920	4090	6320
TCCTGGCAGAGACCGGAAGTGCGGTCCGCGGAGCGT	28200	739	1800	43300
TATGGCGGGCAGGAAGTGCGGGTGCGCGCCTGCGCA	4640	642	1360	5650
CTGACAGTTACTTCCTGTCTTTGTGGGCGATTGTGA	3170	829	2390	4620
CACCCGAACGGAAACACCTGCGGCTGAGGGGAGGGG	959	989	938	1110
GCCACTTCCTGGAAAACAGTAATTACCACACGTCTC	464	1100	2160	546
GCAACGGAGTCCGGAAGAACCACAGAGACGCGGCTC	789	730	858	694
GACAAAACACAGAAAGGAAGTGGTCAACTATTGCAC	2510	835	1600	4930
CTTCGACCCCGGAAGCGCTAACCACCCCGGGGGCCG	4160	797	1370	5880
GTGGGTTTAGGATATGGGTGTGGTTTCTAATTGTCT	428	885	1020	653
TGGAACAATGCTGCTTCCTGTGGGTGTCCCCCGGCC	1140	698	1330	1400
GCACTGTGGGAGGAAGTGGGTATGTGGTGAGCTCTT	1650	856	1560	4990
ACTTTAATAGAGTCCGGATGCGGTTAGGCTGACAGA	2670	2000	7430	30400
GTTGTCTTCTTCCTGAGTAAACCGCAGTGCAGAGAA	456	5250	6380	1120
GCCGGGCACCCCGGAAGACCGCTGGGAACCGGCTTT	1080	656	1080	1070
TACAACTTGCAACGGAAACCACTTCAGGTTCATTAC	1320	847	866	1280
ATCCCACTATAGGAAGCTTCTCTGTGGTTTTGAGCC	369	1370	1910	1640
GAGTTGCTTCCGGCCGTGTTGGTGGTCTGAATTGAG	1590	802	1830	1830
ACTGAACAAACCGGATGTGGTTCCCACCTGCAATCT	25000	850	11400	29500
CTGTGAGGCGGAAGTGGCGGGCTCTGTGGGCGCAAG	3860	703	1430	8270
